# Only some compounds are listed: those with a hit (about 2.2% of all), similar ones and a draw of the others.
# GC-A act: GC-A (human) enzyme activation; P16066; HEK293 GC-A cells, cGMP TR-FRET, EC30 ANP; 0% at EC30 ANP, 100% saturating ANP; activation, % at 10 µM; hit rate 0.14% among 370,000; AID 1671463; in the data active = activation above about 40%
# ADAM10 inh: inhibits human ADAM10; recombinant ADAM10, EDANS/DABCYL FRET peptide cleavage, 3 h; inhibition, % at 7 µM; hit rate 0.62% among 370,000;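 active = inhibition above a per-campaign cutoff equal to the mean of compounds falling between control-based bounds plus 3 SD, cut at about 20% in these data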;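 also: 0% = DMSO wells while the 100% control is not disclosed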
# ADAM17 inh: inhibitors of human ADAM17. P78536. recombinant ADAM17, EDANS/DABCYL FRET peptide cleavage. inhibition, % at 6.95 µM. hit rate 0.83% among 370,000. AID 720648;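 active = inhibition above the mean of compounds lying between control limits plus 3 SD, set per campaign, cut at about 8.5% in these data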;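 also: 0% = DMSO-only wells as the low control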
# proKLK7 act: proKLK7 (human) activation, primary screen; P49862; purified proKLK7, EDANS-DABCYL substrate fluorescence; 100% is mature enzyme control, 0% vehicle; activation, % at 7 µM; hit rate 0.9% among 370,000; AID 652039;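 active = activation above the mean of all tested compounds plus 3 SD, computed per campaign excluding outliers beyond control limits, cut at about 13% in these data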
# GC-B act: GC-B (human) receptor activation. P20594. HEK293-GC-B cells, CNP EC30, cGMP TR-FRET; 0% at EC30 CNP, 100% saturating CNP. activation, % at 10 µM. hit rate 0.11% among 370,000;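 active = activation at 10 µM reaching about 35% in either raw or pattern-adjusted values, limit read from the data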
# ADAM10 ctr: ADAM10 inhibition, counter-screen for ADAM17 exosite hits. hit rate 47% among 2,900. inhibition, % at 6.95 µM. recombinant ADAM10, EDANS/DABCYL FRET peptide cleavage, 3 h. shares compounds with ADAM17 inh;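 active = mean inhibition over the triplicate runs exceeds the activity threshold set in the earlier primary screen, cut at about 20% in these data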;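 also: 0% = DMSO wells and 100% = marimastat wells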
# ADAM17 confirm: confirmation of inhibitors of human ADAM17; shares compounds with ADAM17 inh; recombinant ADAM17, EDANS/DABCYL QFRET peptide cleavage; inhibition, % at 6.95 µM; hit rate 65% among 2,900; AID 743257;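 active = mean inhibition across replicates above the hit cutoff set in the primary screen, cut at about 8.5% in these data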;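 also: 0% = DMSO wells and 100% = marimastat wells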
# * marks the source's active call; other numbers are inactive results; / = not tested or not shown.
SMILES,GC-A act,ADAM10 inh,ADAM17 inh,proKLK7 act,GC-B act,ADAM10 ctr,ADAM17 confirm
O=C(O)Cc1csc2ccccc12,-7.0,8.8,10.0*,0.4,4.0,-9.5,-4.2
COc1cccc(CNC(=O)CCS(=O)(=O)c2ccc3c(c2)NC(=O)CS3)c1,-3.0,0.6,8.7*,0.5,2.0,-8.7,-0.1
NC(=O)C1CCN(c2ncc(Br)s2)CC1,2.8,-15.2,-7.4,/,-0.1,/,/
NC(=Nc1cccc(F)c1)NC(=O)OCc1ccccc1,-0.9,-1.3,-0.7,-0.4,2.3,/,/
Cc1cc(=O)oc2cc(OCC(=O)NCc3ccccn3)ccc12,/,-69.5,-23.4,0.0,/,/,/
O=C(NCC(=O)N1CCN(C(c2ccccc2)c2ccccc2)CC1)c1ccccc1Br,-3.9,14.2,12.2*,0.5,1.7,20.1*,11.9*
O=C1/C(=C\c2cccc(O)c2O)SC(=S)N1Cc1ccccc1,3.1,-9.0,0.7,-0.6,6.2,/,/
COC(=O)[C@]12C[C@H](CC(=O)NCc3cccc4ccccc34)C(=O)N(Cc3ccccc3)C1=C[C@H](COCc1ccccc1)O[C@@H]2C,-3.7,13.5,0.2,0.7,1.1,/,/
c1ccc(-c2nnc(-c3c[nH]c4ccccc34)nc2-c2ccccc2)cc1,-8.0,15.9,8.7*,-0.6,-14.4,14.4,8.8*
CCCCCC(=O)N1C[C@H](n2cc(COC(=O)c3ccccc3)nn2)[C@@H](O)C[C@@H]1c1ccc(C)cc1,-2.2,16.3,9.8*,-0.4,-3.0,32.5*,17.0*
Cc1ccc(C(=O)NCCNc2ccc([N+](=O)[O-])cc2C(F)(F)F)cc1,-5.0,14.5,8.8*,0.1,-5.0,20.1*,12.1*
COc1ccc(NC(=O)CCN2CCCCC2)cc1,2.3,-0.7,-4.4,0.0,6.6,/,/
COC(=O)[C@]12C[C@H](CC(=O)NCCCN3CCCC3=O)C(=O)N(Cc3ccco3)C1=C[C@H](C(C)C)O[C@@H]2C1CC1,-2.1,-13.2,-5.6,0.0,-0.5,/,/
COC(=O)[C@]12C[C@H](CC(=O)NCCCCc3ccccc3)C(=O)N(Cc3ccco3)C1=C[C@H](C(C)(C)C)O[C@@H]2C,-20.8,19.0,9.3*,0.1,-17.5,27.3*,14.9*
COc1ccc(/C=C/S(=O)(=O)NC2CCCC2)c(CNC(=O)OC(C)(C)C)c1,-0.1,1.0,1.8,0.3,-6.4,/,/
O=C(c1ccc(CS(=O)Cc2ccccc2Cl)o1)N1CCN(c2cccc(Cl)c2)CC1 (stereo not given),-4.5,11.7,15.3*,0.3,-5.0,17.6,9.0*
Cc1ccc(C)c(C(=O)OCC(=O)Nc2cccc(S(=O)(=O)N3CCCCC3)c2)c1,-0.1,8.5,12.1*,-0.3,-4.0,32.2*,18.6*
COC(=O)[C@]12C[C@H](CC(=O)NCc3cccs3)C(=O)N(Cc3ccco3)C1=C[C@H](C(C)C)O[C@@H]2C1CC1,-7.5,-7.4,-5.1,0.3,-2.1,/,/
Cc1nn(-c2ccc(C(F)(F)F)cn2)c(C)c1Oc1ccccc1O,7.6,5.7,0.4,0.5,1.7,/,/
Cc1cccc(C(=O)Nc2cccc(OC(=O)c3cccc(C)c3)c2)c1,1.5,11.3,10.1*,2.7,-8.0,29.8*,17.3*
Oc1ccc(C[C@H]2CNC(=S)N2CC2CCCN2C[C@H](Cc2ccc(O)cc2)N2C[C@H](Cc3ccccc3)N(CC3CCCCCC3)C2=S)cc1 (stereo not given in full),-0.8,13.6,10.0*,-0.1,3.3,43.0*,23.3*
N#CC1=C(N)C(C#N)(C#N)[C@H](c2cccnc2)[C@H]2CN(C(=O)OCc3ccccc3)CC=C12,-2.7,-144.5,-45.8,7.9,-8.8,/,/
CCn1nc(C)c(C(=O)Nc2cc(Oc3ccc(Cl)cc3)cc([N+](=O)[O-])c2)c1C,-2.4,14.9,12.5*,0.1,1.8,39.3*,17.6*
CC(C)(C)c1nc(NC(=O)Nc2ccccc2)sc1Br,3.1,19.6,10.7*,-0.2,3.9,35.0*,21.1*
O=C(C[C@H]1C/C=C\CC[C@@H](Cc2ccc(F)cc2)C(=O)O[C@@H](c2ccccc2)CNC1=O)N[C@H](CO)Cc1ccccc1,2.7,7.4,12.6*,0.5,5.0,17.3,11.9*
SMILES,GC-A act,ADAM10 inh,ADAM17 inh,proKLK7 act,GC-B act,ADAM10 ctr,ADAM17 confirm
Cc1ccc(COc2ccc(Br)cc2/C=N/O)cc1,10.3,16.6,8.8*,0.1,-0.8,34.0*,16.7*
COc1ccc(NC(=O)c2cc(-c3cc(Cl)ccc3C)n[nH]2)c(OC)c1,3.5,16.3,9.9*,-0.6,-0.3,22.7*,10.5*
COC(=O)[C@@H]1C[C@H]2CC[C@H](O)C[C@H]2N1Cc1ccccc1OC(=O)c1cccs1,-4.1,3.0,10.9*,0.5,-3.4,-4.7,-0.5
C=CCN1[C@H](Cc2ccccc2)COc2cc(N3CCSCC3)ccc2S1(=O)=O,1.2,6.8,-0.4,0.0,3.7,/,/
CCCOc1ccccc1C(=O)N(Cc1cccs1)C1CCS(=O)(=O)C1 (stereo not given),-7.3,11.2,10.5*,-0.1,-10.8,9.8,8.2
CN(C)/C=N/c1ncnc2c1cnn2-c1ccc(C(F)(F)F)cn1,1.3,14.2,9.2*,-0.2,-1.0,-5.7,1.9
O=C(O)CCc1nc2ccccc2n(CCc2ccccc2)c1=O,-0.4,-122.6,-43.0,1.3,-4.5,/,/
Oc1c(Cl)cc(Cl)c2cccnc12,11.2,5.8,1.1,0.2,-0.2,/,/
COc1ccc(S(=O)(=O)Nc2ccc3c(c2)CC(=O)N([C@@H](C)CO)C[C@H](C)[C@@H](CN(C)S(=O)(=O)c2ccc(F)cc2)O3)cc1,1.5,14.4,10.4*,0.4,0.9,7.6,2.6
COc1ccccc1NC(=O)O[C@@H]1CC[C@@]23CCCN2C(=O)CCC[C@H]3C1,-0.4,-8.2,-5.9,/,-9.2,/,/
